Experimental data as given in PubChem BioAssay (NCI).
Compounds without any hit were thinned out: in the full panel of roughly 83,000, 20% have a hit.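 Treatment: one concentration, 48 hours, 96-well format. Scoring: percent growth, with anything below 10 considered active.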 Calls of active or inactive are those of the source.

What was measured:
Test in all cases: NCI-60 one-dose screen, 48 h (100 = growth as untreated, 0 = no growth, -100 = all killed)
Conditions in all cases: 10 µM unless noted
[1] = system: RPMI-8226 leukemia
[2] = system: OVCAR-8 ovarian
[3] = system: OVCAR-5 ovarian
[4] = system: OVCAR-4 ovarian
[5] = system: SK-OV-3 ovarian
[6] = system: IGROV1 ovarian
[7] = system: OVCAR-3 ovarian
[8] = system: HS 578T breast
[9] = system: SR leukemia
[10] = system: NCI/ADR-RES ovarian

Measured: growth

CCOC(=O)/C=C/c1ccc(C(=O)OCC)[nH]1
inactive: [1] 75.4% | [2] 62.9% | [3] 75.5% | [4] 108% | [5] 84.8% | [6] 42.4% | [7] 22.6% | [8] 74%

CN(C)c1ccc(/C=C(\C#N)c2nc3ccccc3s2)cc1
inactive: [9] 87.5% | [1] 111% | [2] 99.5% | [3] 109% | [5] 111% | [6] 103% | [7] 119% | [10] 107%

CC1(C)OCC2OC3(C(=O)O)OC(C)(C)OC3C2O1 (configuration not stated)
inactive: [9] 101% | [1] 117% | [3] 106% | [4] 118% | [5] 101% | [6] 106% | [7] 99.2% | [8] 102% | [10] 107%

COc1ccc2nc(NC(=O)c3cccnc3Nc3cc(OC)c(OC)c(OC)c3)sc2c1
active: [9] -12.6% | [1] -1.38% | [2] -10.3% | [4] -65.5% | [5] -40.4% | [7] -62.5% | [10] 4.41%
inactive: [6] 68.6% | [8] 44.5%

O=C1c2cccnc2C(=O)c2c1c(C(=O)OCCN1CCCCC1)c1ccccn21
active: [1] -29.9% | [2] -58.2% | [3] -27.8% | [4] 0.138% | [5] -36.8% | [6] -16.7% | [7] -2.68% | [8] -0.578%

COc1ccc(CNc2nccnn2)cc1
inactive: [9] 52.1% | [1] 108% | [3] 96.4% | [4] 111% | [5] 109% | [6] 101% | [7] 105% | [8] 111% | [10] 99.4%

CC[C@H](Nc1cc(C)nc(N)n1)c1nc2cccc(NCc3ccc(C(=O)NO)cc3)c2c(=O)n1-c1ccccc1
active: [1] -17.9% | [6] -4.45%
inactive: [2] 17.7% | [3] 32.3% | [4] 49.3% | [5] 29.8% | [7] 16.4%

CN(C)C(=O)c1cc2cnc(Nc3ccc(-c4csc5c(=O)cc(N6CCNCC6)oc45)cc3)nc2n1C1CCCC1
inactive: [2] 20.7% | [3] 22.9% | [4] 29.7% | [5] 32.2% | [6] 15.6% | [7] 20.6% | [8] 11.4% | [10] 77.5%
active: [1] -22.9%

C/C(=C(/c1ccc(O)cc1)c1ccc(OCCN(C)C)cc1)c1ccccc1
inactive: [9] 63.7% | [1] 85.1% | [3] 87.6% | [4] 83.2% | [5] 90.2% | [6] 89.1% | [7] 90.2% | [8] 90% | [10] 81.3%

COc1ccc(-c2cc(NC(=O)Nc3ccc(O)cc3)no2)cc1
inactive: [1] 82.1% | [2] 90.1% | [3] 82.9% | [4] 76.7% | [5] 111% | [6] 68.2% | [7] 87.4% | [8] 89.3% | [10] 67.8%

Nc1c(C(=O)Nc2ccccc2Cl)sc2nc3c(cc12)CCCCCC3
inactive: [9] 13.2% | [2] 48.8% | [3] 60.9% | [5] 43.9% | [6] 25.9% | [7] 21.5% | [8] 17.3% | [10] 35%

COc1cc(-c2c3c(nc4c2c(C)nn4-c2ccccc2)-c2ccccc2C(=O)C3=O)cc(OC)c1OC
active: [7] -29.4%
inactive: [1] 55.2% | [2] 80.1% | [3] 103% | [4] 78.5% | [5] 104% | [6] 94.9% | [8] 111% | [10] 79.7%

Cc1ccc(S(=O)(=O)N(CCc2ccc(Cl)cc2)S(=O)(=O)c2ccc(C)cc2)cc1
inactive: [9] 82.5% | [1] 76.9% | [3] 106% | [4] 86.5% | [5] 85.2% | [6] 89.1% | [7] 95% | [8] 103% | [10] 87.9%

O=C(Nc1cccc2c1C(=O)c1cccc(Nc3cccc4c3C(=O)c3cccc(NC(=O)c5ccccc5)c3C4=O)c1C2=O)c1ccccc1
inactive: [9] 101% | [1] 107% | [2] 96.1% | [3] 114% | [5] 101% | [6] 75.6% | [7] 123% | [10] 105%

CNC(=S)N/N=C/CSC/C=N/NC(=S)NC
inactive: [1] 63.7% | [3] 89.8% | [4] 76.1% | [7] 32.3% | [8] 107% | [10] 97.9%
active: [9] 6.29% | [6] 9.24%

O=C(Cn1cc(CN2C(=O)c3ccccc3S2(=O)=O)nn1)Nc1ccc([N+](=O)[O-])cc1Cl
inactive: [1] 107% | [2] 95.3% | [3] 113% | [4] 115% | [5] 73.5% | [6] 103% | [7] 105% | [8] 92.9%

COc1ncc(-c2ccc3ncnc(Nc4cccc(Cl)c4)c3c2)cc1NS(C)(=O)=O
active: [5] -11.2% | [6] -45.5%
inactive: [9] 50.6% | [1] 22.8% | [2] 45.5% | [7] 26.9% | [8] 16.2% | [10] 51%

CCCCCCCCSC1=CC(=O)C(OC)=C(OC)C1=O
active: [1] -24.5% | [2] -9.18% | [7] -40.8% | [10] -27.1%
inactive: [3] 28% | [4] 21.5% | [5] 86.4% | [6] 43.2% | [8] 63%

CSc1nc(NCCCNc2ccnc3cc(Cl)ccc23)cc(-c2ccccc2)n1
inactive: [2] 81.7% | [3] 95% | [4] 66.6% | [5] 82.3% | [6] 67% | [7] 72.3% | [8] 65% | [10] 67.5%
active: [1] 7.4%

O=S(=O)(NCCCNc1cc(-c2cn(-c3ccccc3)nc2-c2cccc(O)c2)ccn1)c1ccccc1
inactive: [9] 35.5% | [1] 32.1% | [2] 46.1% | [4] 59.8% | [5] 66.4% | [6] 59.2% | [7] 58.9% | [8] 46.9% | [10] 51.3%

C=C1CCC2C3(C)COC(c4ccc(OC)cc4Br)OC3CCC2(C)C1/C=C/C1=CCOC1=O (configuration not stated)
active: [1] 7.47%
inactive: [2] 79.3% | [3] 98.3% | [4] 67.9% | [5] 97.5% | [6] 79.8% | [7] 80.8% | [8] 94.7%

O=[N+]([O-])c1c(F)cccc1Nc1cccc(F)c1
inactive: [9] 102% | [2] 102% | [3] 97.3% | [4] 95.9% | [5] 114% | [6] 117% | [7] 109% | [8] 102% | [10] 110%

O=C(Nc1ccc(Nc2cc(Nc3ccccc3)ncn2)cc1)Nc1cc(C(F)(F)F)ccc1F
inactive: [9] 42% | [1] 65.1% | [3] 78.1% | [4] 71.2% | [5] 101% | [6] 90.3% | [7] 88.5% | [8] 78.9% | [10] 81.1%

O=C1CCc2c(sc3[nH]c(=S)n(Cc4ccccc4)c(=O)c23)C1
inactive: [2] 14.3% | [4] 21.8% | [5] 22.2% | [6] 34.2%
active: [1] 3.36% | [3] 9.59% | [7] 9.16% | [8] -3.81%

O=S(=O)(NCCCNc1cc(-c2cn(-c3ccccc3)nc2-c2ccccc2)ccn1)c1ccc(C(F)(F)F)cc1
inactive: [9] 39.3% | [1] 44.1% | [2] 54.6% | [4] 58.7% | [5] 68.9% | [6] 59.2% | [7] 72% | [8] 61% | [10] 46.2%

C[C@@H]1CC[C@@H]2[C@@H]1[C@H](OC(=O)/C=C/c1ccccc1)[C@]1(C3CCCCC3)C[C@@H](OC(=O)CO)[C@@]2(C)O1
active: [8] -22.4%
inactive: [1] 44.9% | [2] 45.2% | [3] 96% | [4] 74.8% | [5] 81.4% | [6] 81.3% | [7] 75.1% | [10] 51.1%

Oc1c(Cl)cc(Cl)cc1CNc1nccnn1
inactive: [1] 105% | [2] 108% | [3] 101% | [4] 106% | [5] 107% | [6] 96.3% | [7] 92.1% | [8] 114% | [10] 98.5%

O=C(O)C(O)C(O)C(=O)O.[NH-]C1CCCCC1[NH-].[Pt+2] (configuration not stated)
inactive: [9] 117% | [1] 110% | [3] 108% | [4] 106% | [5] 105% | [6] 106% | [7] 107% | [8] 109% | [10] 107%

O=C(/C=C/c1ccc(B(O)O)cc1)/C=C/c1ccc(B(O)O)cc1
active: [9] 8.8% | [1] -23.5% | [6] -73.3%
inactive: [2] 72.2% | [3] 92.8% | [5] 46.8% | [7] 27.8% | [10] 91.7%

C=C1CC[C@@H]2[C@](C)(COC(C)=O)[C@H](OC(C)=O)CC[C@@]2(C)[C@@H]1CC(Nc1ccc(S(=O)(=O)Nc2ccc(Cl)nn2)cc1)C1=CCOC1=O (some centres not stated)
active: [9] -5.26% | [1] -19.2% | [7] -56.1%
inactive: [2] 16.9% | [3] 44.6% | [5] 86.1% | [6] 43.3% | [8] 75.6% | [10] 16.7%
